Experimental findings from PubChem BioAssay (NCATS) are described below.

SMILES strings stand for the structures. Where “and” joins values, the source holds several entries; their conditions need not be identical. Equal entries are not always repeated. Inconclusive results are not listed. Values without a mark were called inactive. Calls of active or inactive are those of the source. Calls follow the shape of the dose curve; as a rule, active = well fitted inhibition curve with a large enough effect; inconclusive = small, poorly fitted or top-dose-only effect; inactive = flat fitted curve, though single readings scatter.

The subject of test [1] is N140. In words: qHTS profiling for inhibitors of Plasmodium falciparum proliferation (AID 504749).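 Also: 0% = DMSO vehicle and full inhibition = artemisinin control.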 The note with it: P. falciparum in erythrocytes, SYBR Green DNA, 72 h; series mostly up to 28.7 µM. The essentials:
(§1)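 Each compound contacts P. falciparum-infected red blood cells for 72 h at 37 C; lysis buffer (Tris, EDTA, saponin, Triton X, SYBR Green I) is added and fluorescence measured next morning; values normalized to controls.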

Test [2] deals with P94_40. Described as above. The note with it: P. falciparum in erythrocytes, SYBR Green DNA, 72 h; series mostly up to 28.7 µM. The essentials:
as §1

Test [3] concerns PAD. The test is described as above. Particulars: P. falciparum in erythrocytes, SYBR Green DNA, 72 h; series mostly up to 28.7 µM. The essentials:
as §1

For test [4], the system named is PC15. The test is described as above. The note with it: P. falciparum in erythrocytes, SYBR Green DNA, 72 h; series mostly up to 28.7 µM. The essentials: as §1
Test [5] concerns PC26. The description is as above. The note with it: P. falciparum in erythrocytes, SYBR Green DNA, 72 h; series mostly up to 28.7 µM. An outline of the steps:
as §1

The test system of test [6] is PC49. The test is described as above. Particulars: P. falciparum in erythrocytes, SYBR Green DNA, 72 h; series mostly up to 28.7 µM. An outline of the steps: as §1
Test [7] concerns SC27B. Described as above. Particulars: P. falciparum in erythrocytes, SYBR Green DNA, 72 h; series mostly up to 28.7 µM. An outline of the steps:
as §1

Test [8] relates to TAB113. The description is as above. The note with it: P. falciparum in erythrocytes, SYBR Green DNA, 72 h; series mostly up to 28.7 µM. An outline of the steps: as §1
Test [9] relates to TAB165. The test is described as above. Particulars: P. falciparum in erythrocytes, SYBR Green DNA, 72 h; series mostly up to 28.7 µM. The essentials: as §1
Test [10] concerns CRL-7250. In words: Cytotoxic Profiling of Annotated Libraries Using Quantitative High-Throughput Screening (AID 1296008). Also: potency is read from the fitted curve at half-maximal effect. As to max response: % is scaled to controls: 0 for no effect and ±100 for the full control effect. Particulars: Five cell lines viability, CellTiter-Glo ATP luminescence, 48-72 h; max response: hits give low values. An outline of the steps: (§2)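 Cells exposed to compounds for 48 or 72 hr at 37 degrees Celsius. Viability read as ATP-coupled luminescence with CellTiter-Glo after 10 min at room temperature.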

Test [11] has as its system HEK293. The description is as above. The note with it: Five cell lines viability, CellTiter-Glo ATP luminescence, 48-72 h; max response: hits give low values. An outline of the steps: as §2
For test [12], the system named is HaCat. The test is described as above. The note with it: Five cell lines viability, CellTiter-Glo ATP luminescence, 48-72 h; max response: hits give low values. An outline of the steps: as §2
Test [13] deals with KB-3-1. Described as above. The note with it: Five cell lines viability, CellTiter-Glo ATP luminescence, 48-72 h; max response: hits give low values. The essentials: as §2
Test [14] relates to NIH3T3. The description is as above. Particulars: Five cell lines viability, CellTiter-Glo ATP luminescence, 48-72 h; max response: hits give low values. An outline of the steps: as §2
In test [15] the test system is HACAT. In words: qHTS assay to identify novel small-molecules to repurpose for Merkel cell carcinoma treatment (AID 1296009). The note with it: MCC and control cell lines, CellTiter-Glo viability, 72 h; at 44.8 µM (top of the series) unless noted. An outline of the steps: (§3)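 Dose-response viability screen; 72 hr exposure at 37 degree celsius; CellTiter-Glo added, 10 min room temperature, luminescence read; RLUs scaled between no-cell and DMSO wells.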

Test [16] concerns P93_24. Description: qHTS profiling for inhibitors of Plasmodium falciparum proliferation (AID 504749).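 Also: 0% = DMSO vehicle and full inhibition = artemisinin control.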 Particulars: P. falciparum in erythrocytes, SYBR Green DNA, 72 h; series mostly up to 28.7 µM. The essentials:
as §1

The test system of test [17] is TAB109. The description is as above. The note with it: P. falciparum in erythrocytes, SYBR Green DNA, 72 h; series mostly up to 28.7 µM. An outline of the steps: as §1
Test [18] deals with W2. The description is as above. Particulars: P. falciparum in erythrocytes, SYBR Green DNA, 72 h; series mostly up to 28.7 µM. An outline of the steps: as §1
For test [19], the system named is CRL-7250. In words: qHTS assay to identify novel small-molecules to repurpose for Merkel cell carcinoma treatment (AID 1296009). The note with it: MCC and control cell lines, CellTiter-Glo viability, 72 h; series mostly up to 44.8 µM. The essentials:
as §3
Also: nearly all actives have a fitted effect of over 60% in size.

With `C#CCOC(C(=O)OCCN(C)C)(c1ccccc1)c1ccccc1`, the Potency entry in test [1], in test [2], in test [3], in test [4], in test [5] and in test [6] was “inactive” each time. The Potency result in test [7], in test [8] and in test [9] was “inactive” in each case. Moreover, the max response in test [10] was -6.32%; in [11], -8.54%; in [13] it was -0.159%. Further, the call in test [12], in test [14] and in test [15] was inactive.

Turning to `O=C(O)c1ccc2[nH]cc(CCCCN3CC=C(c4ccccc4)CC3)c2c1`, the Potency result in test [1], in [16], in test [2], in test [3], in [4] and in [5] was “inactive” in each case. For the same compound, the Potency result in test [6], in test [7], in test [17], in [8] and in test [9] was “inactive” in each case. In addition, the max response in test [10] was -7.24%; in test [11] it was -0.718%; in test [13], -2.41%. The call in test [12], in test [14] and in [15] was inactive.

Take `CCC(C(N)=O)N1CCCC1=O` (stereo not given): the Potency entry in test [1], in test [16], in test [2], in [3], in test [4] and in test [5] was “inactive” each time. Further, the Potency entry in test [6], in test [7], in test [17], in [8] and in test [9] was “inactive” throughout. Further, the max response in [10] was -0.833%; in [11], -1.93%; in test [13] it was -5.57%. Also, the call in test [12], in [14] and in test [15] was inactive.

For `OCCOc1ccccc1`, the Potency result in test [1], in [16], in test [2], in [3], in test [4] and in [5] was “inactive” throughout. Further, the Potency result in test [6], in test [7], in [17], in test [8], in [9] and in test [18] was “inactive” throughout. For the same compound, the max response in test [10] is 3.79%; in test [11] it was 1.79%; in test [13] it was 1.69% and -18.4%; in test [14], 0.364%. The result in test [12] and in [15] was inactive.

In the case of `CC1=C(C(=O)O)N2C(=O)[C@@H](NC(=O)[C@H](N)c3ccc(O)cc3)[C@H]2SC1`, the compound was called inactive in test [19].

With `CCOc1ccc2ccccc2c1C(=O)N[C@@H]1C(=O)N2[C@@H]1SC(C)(C)[C@@H]2C(=O)O`, the call in test [19] was inactive.

With `COc1ccc2c(c1OC)CN1CCc3cc4c(cc3C1C2)OCO4` (stereo not given), the Potency in test [11] was 9.44 µM (active) and 935 nM (active). Also, the max response in test [12] is 1.37%; in test [13] it was -7.53% and -10%; in test [14], -8.93%. Also, the call in [12] and in [15] was inactive.
